Source: PubChem BioAssay
This is a sample that favours compounds with a hit; in the whole collection about 3.7% have one here.
ANO1 block: blocks the mouse calcium-activated chloride channel TMEM16A | normalized B-score (activity score, 25-100; higher = stronger inhibition) at 10 µM | HEK293 TMEM16A/YFP iodide influx fluorescence, ionomycin | AID 588511 | 1.2% of 310,000 active | Q8BHY3;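 active = ratio plate-corrected score three or more library SD toward inhibition, starting fluorescence score within five deviations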;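 also: score derived from kinetic fluorescence span divided by baseline fluorescence per well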
Target sequence (Q8BHY3 whole entry, looked up): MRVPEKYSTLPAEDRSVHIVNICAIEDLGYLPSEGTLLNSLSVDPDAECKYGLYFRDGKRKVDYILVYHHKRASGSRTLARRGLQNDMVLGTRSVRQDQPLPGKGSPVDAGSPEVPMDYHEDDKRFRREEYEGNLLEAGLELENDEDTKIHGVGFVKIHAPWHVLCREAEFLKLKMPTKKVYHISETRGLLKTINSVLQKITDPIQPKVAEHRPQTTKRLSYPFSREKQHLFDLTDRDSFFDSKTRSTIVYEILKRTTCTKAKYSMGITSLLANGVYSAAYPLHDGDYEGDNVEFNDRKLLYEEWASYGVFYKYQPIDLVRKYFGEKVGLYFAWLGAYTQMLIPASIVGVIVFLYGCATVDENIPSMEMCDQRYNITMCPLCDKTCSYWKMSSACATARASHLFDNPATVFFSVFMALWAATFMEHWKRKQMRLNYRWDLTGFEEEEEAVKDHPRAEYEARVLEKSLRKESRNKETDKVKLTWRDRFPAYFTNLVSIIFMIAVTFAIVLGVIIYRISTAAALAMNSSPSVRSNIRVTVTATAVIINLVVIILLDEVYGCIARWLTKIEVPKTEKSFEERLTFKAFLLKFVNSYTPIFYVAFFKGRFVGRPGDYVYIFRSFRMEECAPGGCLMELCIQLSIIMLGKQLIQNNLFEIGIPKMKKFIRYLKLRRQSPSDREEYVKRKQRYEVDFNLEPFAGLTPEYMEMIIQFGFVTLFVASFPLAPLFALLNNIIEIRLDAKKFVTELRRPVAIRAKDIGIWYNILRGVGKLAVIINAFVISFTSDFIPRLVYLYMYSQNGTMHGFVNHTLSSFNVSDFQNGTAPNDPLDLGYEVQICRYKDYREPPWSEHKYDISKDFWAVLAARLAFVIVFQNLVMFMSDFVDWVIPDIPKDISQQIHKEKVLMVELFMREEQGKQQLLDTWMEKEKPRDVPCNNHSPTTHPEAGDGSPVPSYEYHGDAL
CHT block: human CHT choline transport inhibition; Q9GZV3; CHT-expressing cells, membrane potential dye, choline response; hits give low values; B-score at 10 µM; 0.86% of 310,000 active;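 active = B-score over 3 SD under the library average, and starting fluorescence ratio not unusually high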;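 also: choline stimulus applied at its EC90 after an EC20 pre-addition; B-score computed on integrated fluorescence ratio after choline addition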
CHT PAM: human CHT allosteric activation. Q9GZV3. CHT-expressing cells, membrane potential dye, choline EC20; hits give high values; LV-AA mutant CHT in HEK293 cells. 0.49% of 310,000 active. AID 488977. B-score at 10 µM;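 active = initial fluorescence not abnormally high and integrated response B-score, plate-corrected, over 3 SD above library mean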
GPR7 antagonist: blocks human GPR7 receptor signaling. AID 1861. GPR7-expressing cells, fluorescence antagonist assay. 1.1% of 290,000 active. inhibition, % at 4.4 µM; in the data active = inhibition above about 16%, passing the limit was not always enough;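 also: cells stimulated with the agonist NPW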
TMEM16A act: mouse TMEM16A channel activation, primary screen; HEK293 TMEM16A/YFP-H148Q/I152L, iodide quench fluorescence; hits give low values; 0.3% of 340,000 active; B-score at 10 µM;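 active = fluorescence-ratio B-score plate-corrected deviation score at least 3 library SD below zero, with starting fluorescence score within 5 deviations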;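 also: channel opened by trigger with iodide after compound preincubation; score built on the fluorescence ratio of max minus min over baseline; more negative score means more quench and so TMEM16A activation or potentiation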
Kir21 block: blocks the mouse Kir2.1 inward-rectifier potassium channel | AID 1672 | HEK293-Kir2.1, FluxOR thallium flux fluorescence; hits give low values | B-score at 10 µM | P35561 | 0.85% of 310,000 active;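 active = fluorescence ratio B-score at or below minus 3 SD of library scores, with starting-brightness B-score within 2 SD, cut at about -4.2 in these data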;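 also: channel flux triggered by added potassium and thallium sulfate stimulus; B-score of peak minus minimum fluorescence over baseline after thallium stimulus; more negative B-score means stronger Kir2.1 block with less thallium influx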
GPR7 antag conf: confirmation of human GPR7 antagonists | shares compounds with GPR7 antagonist | AID 1952 | 52% of 2,400 active | GPR7-expressing cells, calcium fluorescence antagonist mode | inhibition, % at 4.4 µM; in the data active = inhibition above about 24%;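 also: stimulated with the GPR7 agonist NPW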
MCHR1 antagonist: antagonizes human MCHR1, a GPR7 antagonist counter-screen | shares compounds with GPR7 antagonist | MCHR1-expressing cells, fluorescence antagonist assay | inhibition, % at 4.4 µM | 62% of 2,400 active | AID 2148; in the data active = inhibition above about 22%
CHT activ conf: confirmation of human choline transporter (CHT) activators; CHT-expressing cells, membrane potential dye fluorescence (FDSS); % of choline EC20–EC90 response window; HEK293 expressing CHT LV-AA mutant; choline added at its EC20; shares compounds with CHT PAM; AID 504833; 91% of 2,500 active; activation, % at 10 µM;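 active = primary screen active, with duplicate mean activation above negative control mean plus 3 SD, cut at about 11% in these data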
HEK293 MP dye: CHT activator counter-screen hit in parental HEK293 cells | membrane potential dye fluorescence (FDSS); measured after EC20 choline addition | ratio readout change at 10 µM, hits read low | 62% of 2,500 active | shares compounds with CHT PAM;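 active = duplicate-averaged ratio beyond 3 SD from buffer wells, up or down, though filed actives are nearly all decreases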
TMEM16A reconf: TMEM16A (mouse) chloride channel inhibition, re-confirmation; shares compounds with ANO1 block; HEK293 TMEM16A/YFP-H148Q, iodide quench fluorescence; ionomycin added to raise cell calcium; inhibition, % at 10 µM; 39% of 2,300 active;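 active = mean duplicate percent inhibition, scaled so buffer wells are 0 and the reference blocker 100, over three buffer SD above buffer mean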
TMEM16A Ca cntr: calcium mobilization counter-screen hit for TMEM16A inhibitor series; TMEM16A/YFP HEK293, Fluo4 calcium mobilization; AID 652231; 2% of 2,300 active; shares compounds with ANO1 block; calcium response (% of ionomycin), % at 10 µM;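 active = duplicate-averaged calcium signal over 20% of the ionomycin maximum, relative to buffer baseline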;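 also: each well's signal is peak minus trough fluorescence divided by its pre-addition baseline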
YFP-HEK293 quench: parental YFP-HEK293 iodide quench counter-screen activity; shares compounds with ANO1 block; ionomycin; YFP ratio F(max-min)/F0 at 10 µM; 2,300 tested, under 10 active; AID 652233;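 active = yellow fluorescent protein signal ratio exceeding the buffer control mean by over 5 SD of those controls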;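 also: ratio is mean of duplicate wells from kinetic YFP trace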
ClC-1 rat inh: blocks the rat ClC-1 voltage-dependent chloride channel; shares compounds with ANO1 block; CHO ClC-1-YFP, iodide influx fluorescence quench; iodide control reads 0, buffer control 100; ratio percent, % at 10 µM; 2,300 tested, under 10 active;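 active = duplicate-mean ratio percent above the mean of iodide-only control wells, which defines zero, plus 5 of their SD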;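 also: higher percent means stronger block of ClC-1 iodide influx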
Each line names hits and unclear results; the compound was inactive in the other large screens (follow-up assays come after a bar, where shown).

O=C(N/N=C/c1sc(N2CCOCC2)nc1-c1ccccc1)c1ccccc1Cl	none
CC(C)C(=O)N1CCN(c2ccccc2NC(=O)c2ccc([N+](=O)[O-])o2)CC1	CHT PAM 11, GPR7 antagonist 35 | GPR7 antag conf 28 | MCHR1 antagonist inactive | CHT activ conf 39 | HEK293 MP dye inactive
O=C(COC(=O)c1ccc(O)cc1)Nc1ccccc1[N+](=O)[O-]	none
C=CCn1c(SCc2c(C)noc2C)nc2ccccc2c1=O	CHT PAM 6.6, GPR7 antagonist 26 | GPR7 antag conf inactive | MCHR1 antagonist 24 | CHT activ conf 27 | HEK293 MP dye inactive
CC(NCc1cc(Br)ccc1OCC(N)=O)C12CC3CC(CC(C3)C1)C2 (stereo not given)	CHT PAM 11, GPR7 antagonist 27 | GPR7 antag conf 28 | MCHR1 antagonist 35 | CHT activ conf 23 | HEK293 MP dye inactive
CCc1ccc(Nc2n[n+](-c3ccccc3)c(-c3ccc(OCc4ccccc4)cc3)s2)cc1	ANO1 block 100, CHT PAM 17, GPR7 antagonist 68 | GPR7 antag conf 53 | MCHR1 antagonist 59 | CHT activ conf inactive | HEK293 MP dye inactive
CC(Nc1nc(-c2ccc(F)cc2)cs1)c1nc2cc(C(F)(F)F)ccc2n1CCOCCO (stereo not given)	none (no result: GPR7 antagonist)
COc1cc(C(=S)N2CCOCC2)ccc1OC(=O)c1ccccc1C	none
N#Cc1nc(COc2ccccc2)oc1N1CCN(Cc2ccccc2)CC1	CHT PAM 10, GPR7 antagonist 26 | GPR7 antag conf 33 | MCHR1 antagonist 52 | CHT activ conf 36 | HEK293 MP dye inactive
O=C(NN1CCOCC1)c1ccc(Cl)s1	none
O=C(c1cc(-c2ccc(F)cc2)on1)N1CCCCCC1	GPR7 antagonist 36 | GPR7 antag conf inactive | MCHR1 antagonist 26
CCCCCCCCn1ccc(=N)cc1	none
CCN(CC)S(=O)(=O)c1ccc(NC(=O)Nc2cccc(C(F)(F)F)c2)cc1	ANO1 block 100, GPR7 antagonist 27 | GPR7 antag conf 41 | MCHR1 antagonist 57 | TMEM16A reconf 44% | TMEM16A Ca cntr inactive | YFP-HEK293 quench inactive | ClC-1 rat inh inactive
O=C(Cc1ccsc1)Nc1ccccc1F	none
Brc1cccc(OCCCCN2CCCCC2)c1	none
COc1ccc(CCNc2nc(-c3ccc(F)cc3)c(CC(=O)O)s2)cc1OC	none
CC(C)C(c1nnnn1Cc1ccc(F)cc1)N1CCN(Cc2ccc3c(c2)OCO3)CC1 (stereo not given)	GPR7 antagonist 27 | GPR7 antag conf inactive | MCHR1 antagonist 25
